Data reported in the supplement of paper PMC6555819.

Assays:
Test in all cases: PBM binding z-score (relative to random genomic background probes); higher = stronger binding; sequences stand for … in GC…GCGATTGACAGCGTAGAATGAAGG
[1] = test system: RARb homodimer (NR concentration 270 nM)
Summary of the method: (§1)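 Ligand-free nuclear receptor dimers were bound for 1 h to custom Agilent 4×180K protein-binding microarrays. Detection used antibodies against each partner (one per run). Binding z-scores rest on regression-normalized fluorescence, with random background probes as the reference.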

[2] = test system: RARg:RXRa (NR concentration 270 nM, RXRa partner concentration 90 nM)
Summary of the method: as §1

[3] = test system: RARg homodimer (NR concentration 270 nM)
Summary of the method: as §1

[4] = test system: RXRa DBDmut IVT, anti-RXR (DBD mutation: RXRa K156A/R161A, NR concentration 90 nM)
Summary of the method: as §1

[5] = test system: RXRa homodimer (NR concentration 180 nM)
Summary of the method: as §1

[6] = test system: THRa:RXRa (NR concentration 90 nM, RXRa partner concentration 90 nM)
Summary of the method: as §1

[7] = test system: THRa homodimer (NR concentration 90 nM)
Summary of the method: as §1

[8] = test system: VDR homodimer (NR concentration 270 nM)
Summary of the method: as §1

Sequence | PBM binding z-score [1] | PBM binding z-score [2] | PBM binding z-score [3] | PBM binding z-score [4] | PBM binding z-score [5] | PBM binding z-score [6] | PBM binding z-score [7] | PBM binding z-score [8]
ATACCAAGCTGATCGTGAGGTCGTTGATACTAAC | 1.07 | 0.355 | 0.15 | 0.629 | 0.837 | 2.12 | 1.76 | 2.35
CCTCGGAGGACAACAAGAGGTCAGAGCTGCCAGA | 3.8 | 4.13 | 3.8 | 0.726 | 2.93 | 2.86 | 0.992 | 1.54
GCTAGCAGGACATTTGGGTCACTCAATGACGGGC | 1.56 | 0.785 | 0.992 | 0.736 | 0.598 | 1.81 | 0.828 | 0.846
ATATGTAGGTTAGCGGGTCATTCAGTTTGCGCAT | 2.65 | 2.83 | 2.37 | 1.42 | 2.77 | 2.06 | 1.08 | 2.76
TCTTGTATATCAATAGAGGTTAAGAAAGTGCGCT | 1.38 | 0.864 | 0.687 | 1.05 | 1.58 | 1.72 | -0.0174 | 0.47
CCTTACGGGTCAAGGTTATAGGACGGGTGGTACG | 3.29 | 4.91 | 5.12 | 0.475 | 5.36 | 3.06 | 0.968 | 1.51
TCATATAGGTAAATGCTAGGTTAAAGTCCGATCT | 0.967 | 0.772 | 0.598 | 1.74 | 0.914 | 1.35 | 0.664 | 0.441
TAGCCTAGGTCAGGCGGGCCAGTATAGTGTCGGC | 2.21 | 2.75 | 3.45 | -1.1 | 1.3 | 1.86 | -0.0587 | -0.674
CCGAGTAGGTTACGGGGCATTCAGGCAACGGTGA | 1.11 | 1.02 | 1.07 | -0.416 | 1.16 | 0.851 | -0.136 | 0.121
CCTACTGGGCCATTCAGAGGTCATTGCTCATATG | 3.78 | 4.44 | 3.16 | 0.998 | 3.47 | 3.03 | 1.28 | 3.65
TCATATAGGTAAAGGTGAAAATCGAACGATATGA | 0.939 | 1.56 | 1.28 | 0.781 | 1.98 | 0.991 | -0.415 | -0.256
AGGATGAGGTTATACGTAGATCAGGGAAGAAAGT | 1.66 | 1.85 | 1.16 | 1.66 | 2.27 | 2.39 | 1.27 | 1.08
GCTATTAGTTGAAAGGGCCACCGAATGATTCTCG | 1.19 | 0.331 | 0.583 | 0.436 | 0.34 | 0.0196 | -0.402 | 0.169
TCATATAGGTAACCAGGTGAAAGTCCGTAAGTTA | 0.957 | 0.558 | 0.452 | 1.38 | 1.25 | 1.73 | 1.05 | 0.27
GCTGCTAGATCAGGTTGGTCAGCTAACGGGTACG | -0.151 | -0.607 | -0.66 | -0.411 | -0.416 | -0.611 | -0.864 | 0.19
CGTCCAAGGTCGATGCTAGGTCAGTGAAAGCATT | 3.05 | 4.58 | 2.78 | 1.32 | 1.41 | 3.28 | 1.45 | 1.09
ATCGAAAGGACGTGAGGTGAGTATACAGAAAGGC | 0.895 | 0.703 | 1.12 | -0.854 | 0.282 | 1.89 | 0.987 | 0.126
ATCTCTAGGTAAAGATAGTACAGTGAATGCAAAT | 0.0852 | 0.268 | 0.707 | -0.147 | 0.301 | 0.452 | 0.0174 | 0.54
CGTCCAAGGTCAGCAGGTCAGTGAAAGCGACGTG | 5.12 | 6.35 | 6.64 | 2.54 | 4.82 | 4 | 2.28 | 1.77
CGTGCAAGGTCAGCAGGTCAGTGAAAGCGACGTG | 4.76 | 6.54 | 7.05 | 2.5 | 5.2 | 4.03 | 2.04 | 1.73
CGTCCAAAGTCAGCAGGTCAGTGAAAGCGACGTG | 2.43 | 1.31 | 1.5 | 0.597 | 0.851 | 1.05 | 0.291 | 0.0938
GCTAGCAGGCCATTTGGGTCATTCAATGACGGGC | 1.64 | 0.979 | 1.01 | 0.394 | 0.908 | 1.82 | 0.24 | 1.21
GTGCCAAGGTGAATAGGTCGTTGATGAGTAGGCG | 1.92 | 2.61 | 1.46 | -0.262 | 1.55 | 1.72 | 0.56 | -0.115
TTACCAAGGTGATAGGTCGTTGATGCACGCCTTG | 0.852 | 0.727 | 0.286 | -0.12 | 1.51 | 1.25 | 0.482 | 0.256
AATACAGGGTCATCGTAGGCCAGCGTACGCACAG | 3.68 | 5.61 | 4.89 | 2.94 | 6.47 | 4.79 | 1.37 | 3.03
TTACCAAGGTGAAAGGTCGTTGGTGCACGCCTTG | 2.87 | 4.49 | 1.81 | 0.82 | 6.07 | 3.48 | 0.937 | 1.86
AGAACGAGGGCAGTGAGTTGATAGCACGGGTGGC | 0.73 | 0.413 | 0.886 | 1.24 | 0.269 | 0.176 | -0.413 | 2.23
CGTCCCAGGTCAAGGTCAGTGAAAGAGACTCGAA | 4.62 | 5.74 | 6.29 | 2.55 | 5.19 | 4.18 | 3.61 | 2.6
TGTCAAAGTTCAAAGGTAACGGAAGTATCCACAC | 3.76 | 6.56 | 5.94 | 4.29 | 7.52 | 2.99 | 0.158 | 4.06
